# In PMC7862700, “An all-to-all approach to the identification of sequence-specific readers for epigenetic DNA modifications on cytosine”:
# Columns and labels:
# Assay in all cases: DAPPL (digital affinity profiling via proximity ligation, sequencing); 10 mM Tris-HCl pH 7.5, 50 mM NaCl, 1 mM DTT, 4% glycerol, room temperature, 30 min; GST-TFs on glutathione beads, 16-mer random dsDNA library, 0.1% formaldehyde crosslink after washing; high values mean tight binding
# FLI1 = target: T1, FLI1 (Homo sapiens, UniProt Q01543 1-452); conditions: protein: recombinant; tags: N-terminal GST; dsDNA, one strand shown
# T1 sequence: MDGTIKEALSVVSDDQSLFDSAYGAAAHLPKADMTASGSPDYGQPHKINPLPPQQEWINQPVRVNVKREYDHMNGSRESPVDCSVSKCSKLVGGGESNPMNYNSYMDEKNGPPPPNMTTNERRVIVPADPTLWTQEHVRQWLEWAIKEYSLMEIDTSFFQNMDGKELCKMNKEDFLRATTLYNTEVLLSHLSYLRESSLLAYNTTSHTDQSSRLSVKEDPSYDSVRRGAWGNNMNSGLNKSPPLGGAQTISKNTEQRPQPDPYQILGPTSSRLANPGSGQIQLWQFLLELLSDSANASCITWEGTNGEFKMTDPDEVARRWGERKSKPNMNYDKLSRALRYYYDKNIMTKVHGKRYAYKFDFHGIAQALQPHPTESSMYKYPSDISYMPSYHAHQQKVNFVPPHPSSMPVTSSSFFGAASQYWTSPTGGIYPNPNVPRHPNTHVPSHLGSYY
# In short: (§1)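 A tag-only sample was pooled with DNA-barcoded human transcription factors that had been expressed in yeast as GST fusions and captured on glutathione beads. The pools were incubated for 30 min at room temperature with 200 nmole of a random double-stranded 16-mer DNA library in Tris/NaCl/DTT/glycerol buffer, then washed, crosslinked with 0.1% formaldehyde, proximity-ligated (BsaI/T4 ligase, 1 h, 37 °C), PCR-amplified and sequenced on an Illumina NextSeq500. Binding signal is each hexamer's read frequency for a factor divided by its frequency for the tag-only sample.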
# ELK1 = target: T2, ELK1 (Homo sapiens, UniProt P19419 1-428); conditions: protein: recombinant; tags: N-terminal GST; dsDNA, one strand shown
# T2 sequence: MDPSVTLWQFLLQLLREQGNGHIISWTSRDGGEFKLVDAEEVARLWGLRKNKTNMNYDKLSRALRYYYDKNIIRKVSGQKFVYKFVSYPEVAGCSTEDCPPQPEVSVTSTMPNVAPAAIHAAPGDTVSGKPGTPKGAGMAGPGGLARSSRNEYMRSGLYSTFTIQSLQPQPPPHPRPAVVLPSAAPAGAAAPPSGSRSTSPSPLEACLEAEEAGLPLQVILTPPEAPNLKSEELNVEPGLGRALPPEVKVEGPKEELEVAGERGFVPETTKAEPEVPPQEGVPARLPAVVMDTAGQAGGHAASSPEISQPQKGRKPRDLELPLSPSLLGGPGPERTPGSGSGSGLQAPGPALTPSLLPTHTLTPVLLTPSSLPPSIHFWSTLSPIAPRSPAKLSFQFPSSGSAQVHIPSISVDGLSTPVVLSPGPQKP
# In short: as §1
# GABPA = target: T3, GABPA (Homo sapiens, UniProt Q06546 1-454); conditions: protein: recombinant; tags: N-terminal GST; dsDNA, one strand shown
# T3 sequence: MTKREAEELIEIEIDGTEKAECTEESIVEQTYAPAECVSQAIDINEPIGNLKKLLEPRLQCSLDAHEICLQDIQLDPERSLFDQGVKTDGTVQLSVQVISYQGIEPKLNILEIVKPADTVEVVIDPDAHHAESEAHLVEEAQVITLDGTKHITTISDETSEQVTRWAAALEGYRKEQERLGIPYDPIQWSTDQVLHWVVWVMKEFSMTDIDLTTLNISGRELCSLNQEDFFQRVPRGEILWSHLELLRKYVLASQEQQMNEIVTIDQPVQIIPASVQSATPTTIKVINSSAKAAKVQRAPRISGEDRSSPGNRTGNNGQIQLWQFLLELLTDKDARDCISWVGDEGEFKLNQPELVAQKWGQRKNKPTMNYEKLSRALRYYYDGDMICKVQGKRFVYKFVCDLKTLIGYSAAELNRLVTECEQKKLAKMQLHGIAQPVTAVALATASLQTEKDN
# In short: as §1
# ERG = target: T4, ERG (Homo sapiens, UniProt P11308 1-479); conditions: protein: recombinant; tags: N-terminal GST; dsDNA, one strand shown
# T4 sequence: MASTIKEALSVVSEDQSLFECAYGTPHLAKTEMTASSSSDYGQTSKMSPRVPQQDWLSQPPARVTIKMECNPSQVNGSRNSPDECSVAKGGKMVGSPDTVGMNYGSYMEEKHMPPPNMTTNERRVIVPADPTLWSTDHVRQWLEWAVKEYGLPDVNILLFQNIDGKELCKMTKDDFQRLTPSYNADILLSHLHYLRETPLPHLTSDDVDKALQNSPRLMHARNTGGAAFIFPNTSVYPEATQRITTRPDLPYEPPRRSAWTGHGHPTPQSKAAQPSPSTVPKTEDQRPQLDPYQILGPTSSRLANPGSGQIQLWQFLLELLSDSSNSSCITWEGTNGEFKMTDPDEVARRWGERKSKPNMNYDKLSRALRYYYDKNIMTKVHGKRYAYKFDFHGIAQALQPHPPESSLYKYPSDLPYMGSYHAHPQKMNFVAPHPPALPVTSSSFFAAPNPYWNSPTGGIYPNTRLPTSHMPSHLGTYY
# In short: as §1
# ELF1 = ELF1 (Homo sapiens, UniProt P32519 1-619); conditions: protein: recombinant; tags: N-terminal GST; dsDNA, one strand shown
# Chain of ELF1 (P32519 whole entry): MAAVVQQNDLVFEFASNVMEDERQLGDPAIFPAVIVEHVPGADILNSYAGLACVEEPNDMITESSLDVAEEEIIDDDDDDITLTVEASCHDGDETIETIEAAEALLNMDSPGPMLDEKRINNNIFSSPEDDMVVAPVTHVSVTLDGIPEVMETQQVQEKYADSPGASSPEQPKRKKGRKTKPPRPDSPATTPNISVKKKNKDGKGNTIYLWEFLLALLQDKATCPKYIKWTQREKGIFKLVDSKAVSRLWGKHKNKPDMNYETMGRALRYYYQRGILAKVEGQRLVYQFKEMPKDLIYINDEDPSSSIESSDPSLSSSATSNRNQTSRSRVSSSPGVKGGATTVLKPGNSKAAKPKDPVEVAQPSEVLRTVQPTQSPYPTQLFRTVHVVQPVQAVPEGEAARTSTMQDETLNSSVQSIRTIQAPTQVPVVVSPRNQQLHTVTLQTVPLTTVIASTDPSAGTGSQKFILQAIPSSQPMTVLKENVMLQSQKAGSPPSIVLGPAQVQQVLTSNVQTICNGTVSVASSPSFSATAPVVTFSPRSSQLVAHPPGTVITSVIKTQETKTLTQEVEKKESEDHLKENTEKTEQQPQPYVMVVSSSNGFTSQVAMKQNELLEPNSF
# In short: as §1
# EHF = target: T5, EHF (Homo sapiens, UniProt Q9NZC4 1-300); conditions: protein: recombinant; tags: N-terminal GST; dsDNA, one strand shown
# T5 sequence: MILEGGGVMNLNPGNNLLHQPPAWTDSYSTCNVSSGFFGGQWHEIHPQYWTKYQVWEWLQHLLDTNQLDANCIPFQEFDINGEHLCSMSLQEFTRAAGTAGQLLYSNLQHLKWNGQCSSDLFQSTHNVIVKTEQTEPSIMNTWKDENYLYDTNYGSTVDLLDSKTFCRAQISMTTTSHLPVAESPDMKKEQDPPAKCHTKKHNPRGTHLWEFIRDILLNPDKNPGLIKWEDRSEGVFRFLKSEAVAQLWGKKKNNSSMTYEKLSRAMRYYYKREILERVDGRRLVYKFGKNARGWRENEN
# In short: as §1
# SPI1 = SPI1 (Homo sapiens, UniProt P17947 1-270); conditions: protein: recombinant; tags: N-terminal GST; dsDNA, one strand shown
# In short: as §1
# SPIB = SPIB (Homo sapiens, UniProt Q01892 1-262); conditions: protein: recombinant; tags: N-terminal GST; dsDNA, one strand shown
# Chain of SPIB (Q01892 whole entry): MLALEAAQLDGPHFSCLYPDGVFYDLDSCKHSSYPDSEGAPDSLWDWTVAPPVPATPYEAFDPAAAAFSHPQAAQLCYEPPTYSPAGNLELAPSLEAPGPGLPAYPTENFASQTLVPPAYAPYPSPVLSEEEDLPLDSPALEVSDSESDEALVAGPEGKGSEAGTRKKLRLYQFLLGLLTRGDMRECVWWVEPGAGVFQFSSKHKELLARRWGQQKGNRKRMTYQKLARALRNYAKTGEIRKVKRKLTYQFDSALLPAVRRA
# In short: as §1
# ELK3 = target: T6, ELK3 (Homo sapiens, UniProt P41970 1-407); conditions: protein: recombinant; tags: N-terminal GST; dsDNA, one strand shown
# T6 sequence: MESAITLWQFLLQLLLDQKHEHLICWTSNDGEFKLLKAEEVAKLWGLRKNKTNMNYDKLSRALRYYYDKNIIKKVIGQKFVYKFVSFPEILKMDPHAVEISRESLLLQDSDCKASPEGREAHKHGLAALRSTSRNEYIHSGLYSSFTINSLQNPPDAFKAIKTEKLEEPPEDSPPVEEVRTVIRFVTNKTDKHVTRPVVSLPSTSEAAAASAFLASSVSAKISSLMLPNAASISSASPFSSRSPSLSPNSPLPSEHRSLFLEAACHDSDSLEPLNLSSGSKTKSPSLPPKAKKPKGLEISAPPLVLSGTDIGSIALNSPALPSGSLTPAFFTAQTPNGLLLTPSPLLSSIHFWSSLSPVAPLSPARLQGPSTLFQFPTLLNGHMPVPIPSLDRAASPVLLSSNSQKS
# In short: as §1
# FEV = target: T7, FEV (Homo sapiens, UniProt Q99581 1-238); conditions: protein: recombinant; tags: N-terminal GST; dsDNA, one strand shown
# T7 sequence: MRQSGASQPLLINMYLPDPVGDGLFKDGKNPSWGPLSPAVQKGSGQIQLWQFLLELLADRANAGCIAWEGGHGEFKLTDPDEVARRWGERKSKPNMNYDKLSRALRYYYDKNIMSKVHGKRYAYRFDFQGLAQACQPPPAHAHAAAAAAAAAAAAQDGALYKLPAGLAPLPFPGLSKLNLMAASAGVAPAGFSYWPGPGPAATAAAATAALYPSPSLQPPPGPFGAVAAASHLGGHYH
# In short: as §1
# ETV5 = ETV5 (Homo sapiens, UniProt P41161 1-510); conditions: protein: recombinant; tags: N-terminal GST; dsDNA, one strand shown
# Chain of ETV5 (P41161 whole entry): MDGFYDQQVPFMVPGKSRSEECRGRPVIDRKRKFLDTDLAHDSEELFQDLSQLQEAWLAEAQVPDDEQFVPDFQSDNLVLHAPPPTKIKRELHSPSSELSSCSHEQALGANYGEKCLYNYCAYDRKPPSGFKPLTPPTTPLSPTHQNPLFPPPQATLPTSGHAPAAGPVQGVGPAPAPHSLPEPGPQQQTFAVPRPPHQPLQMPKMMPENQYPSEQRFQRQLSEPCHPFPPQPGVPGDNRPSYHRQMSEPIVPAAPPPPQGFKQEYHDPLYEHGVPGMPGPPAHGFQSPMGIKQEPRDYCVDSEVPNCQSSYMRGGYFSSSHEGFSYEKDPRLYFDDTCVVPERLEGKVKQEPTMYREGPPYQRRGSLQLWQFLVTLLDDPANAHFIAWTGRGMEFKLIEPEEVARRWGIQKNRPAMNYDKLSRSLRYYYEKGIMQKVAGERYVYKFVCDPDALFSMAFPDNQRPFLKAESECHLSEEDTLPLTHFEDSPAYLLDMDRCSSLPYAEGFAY
# In short: as §1
# HSF1 = HSF1 (Homo sapiens, UniProt Q00613 1-529); conditions: protein: recombinant; tags: N-terminal GST; chain copies: 3; dsDNA, one strand shown
# Chain of HSF1 (Q00613 whole entry): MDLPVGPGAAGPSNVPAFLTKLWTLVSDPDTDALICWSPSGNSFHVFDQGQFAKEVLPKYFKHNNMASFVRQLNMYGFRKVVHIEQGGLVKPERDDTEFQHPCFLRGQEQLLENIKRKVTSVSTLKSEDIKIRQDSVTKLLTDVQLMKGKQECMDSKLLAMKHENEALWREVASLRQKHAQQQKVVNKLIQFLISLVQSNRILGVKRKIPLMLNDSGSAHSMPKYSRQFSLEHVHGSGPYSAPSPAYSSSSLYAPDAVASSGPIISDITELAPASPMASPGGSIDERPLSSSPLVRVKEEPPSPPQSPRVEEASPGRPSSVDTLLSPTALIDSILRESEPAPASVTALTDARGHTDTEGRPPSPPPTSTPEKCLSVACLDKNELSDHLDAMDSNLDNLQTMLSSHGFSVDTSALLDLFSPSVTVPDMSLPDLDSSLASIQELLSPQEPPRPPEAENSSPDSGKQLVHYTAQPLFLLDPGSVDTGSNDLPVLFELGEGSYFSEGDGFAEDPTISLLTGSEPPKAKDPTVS
# In short: as §1
# SPIC = target: T8, SPIC (Homo sapiens, UniProt Q8N5J4 1-248); conditions: protein: recombinant; tags: N-terminal GST; dsDNA, one strand shown
# T8 sequence: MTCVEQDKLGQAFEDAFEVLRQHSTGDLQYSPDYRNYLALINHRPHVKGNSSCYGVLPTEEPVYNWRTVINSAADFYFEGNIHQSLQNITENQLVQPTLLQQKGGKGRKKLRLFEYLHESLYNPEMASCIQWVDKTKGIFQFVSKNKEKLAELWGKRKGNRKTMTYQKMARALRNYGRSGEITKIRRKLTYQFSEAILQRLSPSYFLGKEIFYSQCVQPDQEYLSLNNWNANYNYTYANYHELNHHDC
# In short: as §1
# ELF4 = ELF4 (Homo sapiens, UniProt Q99607 1-663); conditions: protein: recombinant; tags: N-terminal GST; dsDNA, one strand shown
# Chain of ELF4 (Q99607 whole entry): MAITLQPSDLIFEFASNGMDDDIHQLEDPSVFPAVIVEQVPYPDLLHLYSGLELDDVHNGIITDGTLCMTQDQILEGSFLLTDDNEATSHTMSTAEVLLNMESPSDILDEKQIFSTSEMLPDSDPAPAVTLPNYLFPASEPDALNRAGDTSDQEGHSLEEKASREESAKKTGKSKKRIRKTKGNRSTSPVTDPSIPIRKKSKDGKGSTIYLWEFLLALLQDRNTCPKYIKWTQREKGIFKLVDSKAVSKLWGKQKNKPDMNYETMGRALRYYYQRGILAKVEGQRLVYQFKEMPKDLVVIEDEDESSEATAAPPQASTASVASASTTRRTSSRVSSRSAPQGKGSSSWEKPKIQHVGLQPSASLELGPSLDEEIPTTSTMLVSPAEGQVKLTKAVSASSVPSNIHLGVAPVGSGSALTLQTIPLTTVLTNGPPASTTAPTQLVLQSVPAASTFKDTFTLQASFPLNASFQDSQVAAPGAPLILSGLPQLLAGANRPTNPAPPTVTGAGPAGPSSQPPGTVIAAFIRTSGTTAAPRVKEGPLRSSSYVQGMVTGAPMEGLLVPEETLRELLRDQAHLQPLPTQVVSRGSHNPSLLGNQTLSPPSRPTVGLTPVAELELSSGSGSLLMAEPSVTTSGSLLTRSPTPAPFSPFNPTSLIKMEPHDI
# In short: as §1
# ELK4 = target: T9, ELK4 (Homo sapiens, UniProt P28324-2 1-405); conditions: protein: recombinant; tags: N-terminal GST; dsDNA, one strand shown
# T9 sequence: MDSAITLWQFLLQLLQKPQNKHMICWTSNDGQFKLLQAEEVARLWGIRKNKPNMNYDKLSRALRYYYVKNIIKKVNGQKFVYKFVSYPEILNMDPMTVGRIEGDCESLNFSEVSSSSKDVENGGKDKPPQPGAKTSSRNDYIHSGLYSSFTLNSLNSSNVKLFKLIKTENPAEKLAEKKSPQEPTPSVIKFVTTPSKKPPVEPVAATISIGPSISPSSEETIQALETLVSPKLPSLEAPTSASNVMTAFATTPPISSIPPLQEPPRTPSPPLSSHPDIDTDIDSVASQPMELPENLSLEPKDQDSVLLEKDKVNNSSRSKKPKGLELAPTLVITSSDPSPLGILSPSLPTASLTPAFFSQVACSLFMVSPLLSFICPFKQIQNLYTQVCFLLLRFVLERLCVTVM
# In short: as §1
# ETV2 = target: T10, ETV2 (Homo sapiens, UniProt O00321 1-342); conditions: protein: recombinant; tags: N-terminal GST; dsDNA, one strand shown
# T10 sequence: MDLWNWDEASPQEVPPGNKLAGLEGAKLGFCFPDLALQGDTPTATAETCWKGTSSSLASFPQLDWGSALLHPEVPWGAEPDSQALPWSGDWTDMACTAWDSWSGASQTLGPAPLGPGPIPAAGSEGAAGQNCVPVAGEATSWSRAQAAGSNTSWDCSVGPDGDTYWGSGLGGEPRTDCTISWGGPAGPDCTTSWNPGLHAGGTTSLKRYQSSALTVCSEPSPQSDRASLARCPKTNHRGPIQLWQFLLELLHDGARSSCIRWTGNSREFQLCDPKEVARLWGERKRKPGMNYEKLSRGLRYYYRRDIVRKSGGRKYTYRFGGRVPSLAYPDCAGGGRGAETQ
# In short: as §1
# ELF3 = target: T11, ELF3 (Homo sapiens, UniProt P78545 1-371); conditions: protein: recombinant; tags: N-terminal GST; dsDNA, one strand shown
# T11 sequence: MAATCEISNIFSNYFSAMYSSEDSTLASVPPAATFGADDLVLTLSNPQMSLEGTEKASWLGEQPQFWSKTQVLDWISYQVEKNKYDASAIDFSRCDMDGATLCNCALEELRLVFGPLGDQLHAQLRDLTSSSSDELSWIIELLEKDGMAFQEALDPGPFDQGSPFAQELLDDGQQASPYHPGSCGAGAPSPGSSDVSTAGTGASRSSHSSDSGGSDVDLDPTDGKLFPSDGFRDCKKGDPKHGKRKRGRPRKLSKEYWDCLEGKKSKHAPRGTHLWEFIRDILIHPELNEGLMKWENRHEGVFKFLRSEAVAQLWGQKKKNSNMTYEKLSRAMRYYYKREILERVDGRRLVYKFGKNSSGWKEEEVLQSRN
# In short: as §1
# CRX = CRX (Homo sapiens, UniProt O43186 1-299); conditions: protein: recombinant; tags: N-terminal GST; dsDNA, one strand shown
# Chain of CRX (O43186 whole entry): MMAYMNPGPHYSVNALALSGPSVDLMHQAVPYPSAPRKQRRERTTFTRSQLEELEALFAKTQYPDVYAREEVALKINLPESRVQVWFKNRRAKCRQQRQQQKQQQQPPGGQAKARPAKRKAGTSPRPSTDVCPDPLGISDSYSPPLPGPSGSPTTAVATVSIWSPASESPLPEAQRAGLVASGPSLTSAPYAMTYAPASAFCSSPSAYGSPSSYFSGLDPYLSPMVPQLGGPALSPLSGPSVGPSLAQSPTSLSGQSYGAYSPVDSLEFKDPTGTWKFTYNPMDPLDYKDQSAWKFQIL
# In short: as §1
# ETV1 = ETV1 (Homo sapiens, UniProt P50549 1-477); conditions: protein: recombinant; tags: N-terminal GST; dsDNA, one strand shown
# Chain of ETV1 (P50549 whole entry): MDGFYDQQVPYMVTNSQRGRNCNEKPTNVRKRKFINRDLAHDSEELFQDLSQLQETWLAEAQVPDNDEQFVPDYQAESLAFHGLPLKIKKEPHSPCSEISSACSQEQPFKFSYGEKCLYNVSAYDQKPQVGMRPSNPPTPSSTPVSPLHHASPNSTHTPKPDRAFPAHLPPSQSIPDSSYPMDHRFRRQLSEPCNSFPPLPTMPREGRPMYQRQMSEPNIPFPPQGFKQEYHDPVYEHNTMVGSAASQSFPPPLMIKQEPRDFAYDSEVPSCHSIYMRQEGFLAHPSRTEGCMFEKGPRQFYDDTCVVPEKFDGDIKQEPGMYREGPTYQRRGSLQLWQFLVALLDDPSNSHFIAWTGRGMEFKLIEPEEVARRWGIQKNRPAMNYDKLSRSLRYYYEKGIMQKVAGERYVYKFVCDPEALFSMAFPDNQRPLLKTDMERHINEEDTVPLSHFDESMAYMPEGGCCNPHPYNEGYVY
# In short: as §1
sequence,measurement,setting,value
TATTTT,binding signal,FLI1,"1.3 fold enrichment (6-mer frequency, TF over GST control)"
same,binding signal,ELK1,"1.3 fold enrichment (6-mer frequency, TF over GST control)"
same,binding signal,GABPA,"1.34 fold enrichment (6-mer frequency, TF over GST control)"
same,binding signal,ERG,"1.39 fold enrichment (6-mer frequency, TF over GST control)"
same,binding signal,ELF1,"1.31 fold enrichment (6-mer frequency, TF over GST control)"
same,binding signal,EHF,"1.44 fold enrichment (6-mer frequency, TF over GST control)"
same,binding signal,SPI1,"1.35 fold enrichment (6-mer frequency, TF over GST control)"
same,binding signal,SPIB,"1.32 fold enrichment (6-mer frequency, TF over GST control)"
same,binding signal,ELK3,"1.36 fold enrichment (6-mer frequency, TF over GST control)"
same,binding signal,FEV,"1.23 fold enrichment (6-mer frequency, TF over GST control)"
same,binding signal,ETV5,"1.39 fold enrichment (6-mer frequency, TF over GST control)"
same,binding signal,HSF1,"1.5 fold enrichment (6-mer frequency, TF over GST control)"
same,binding signal,SPIC,"1.42 fold enrichment (6-mer frequency, TF over GST control)"
same,binding signal,ELF4,"1.4 fold enrichment (6-mer frequency, TF over GST control)"
same,binding signal,ELK4,"1.49 fold enrichment (6-mer frequency, TF over GST control)"
same,binding signal,ETV2,"1.45 fold enrichment (6-mer frequency, TF over GST control)"
same,binding signal,ELF3,"1.36 fold enrichment (6-mer frequency, TF over GST control)"
same,binding signal,CRX,"1.77 fold enrichment (6-mer frequency, TF over GST control)"
same,binding signal,ETV1,"1.48 fold enrichment (6-mer frequency, TF over GST control)"
